Data taken from the supplement of paper PMC11634586.
Where a name gives a salt, the structure may show the parent alone. A number with no mark means an inactive call.

What follows are molecules tested on NCI-H1688 (assay: inhibition of cell viability relative to untreated control (fraction); higher = stronger growth inhibition, active = 0.5 or more). Settings: 30 µM; 24 h.
Procedure, shortened: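 NCI-H1688 small cell lung cancer cells were plated in 96-well plates at 3 × 10^3 cells/well, and 24 h later they were exposed to a natural compound library (TargetMol) at 30 µM for 24 h at 37°C with 5% CO2. Viability was measured in triplicate using Cell Counting Kit-8, read as absorbance at 450 nm. Inhibition of cell viability is given as a fraction, calculated from viability normalised to untreated cells.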

SMILES	inhibition of cell viability
O=C(O)[C@H]1O[C@@H](Oc2cc3oc(-c4ccc(O)cc4)cc(=O)c3c(O)c2O)[C@H](O)[C@@H](O)[C@@H]1O [Breviscapin]	0.262
CC(C)=CCC[C@](C)(O)[C@H]1CC[C@]2(C)[C@@H]1[C@H](O)C[C@@H]1[C@@]3(C)CC[C@H](O)C(C)(C)[C@@H]3[C@@H](O[C@@H]3O[C@H](CO)[C@@H](O)[C@H](O)[C@H]3O[C@@H]3O[C@@H](C)[C@H](O)[C@@H](O)[C@H]3O)C[C@]12C [Ginsenoside Rg2]	0.155
CC(C)[C@@H]1CC[C@@H](C)C[C@H]1O [L-Menthol]	0.178
C=C(C)[C@H]1CC=C(C)C(=O)C1 [(S)-(+)-Carvone]	0.248
COc1cc(C=O)ccc1OC(C)=O [Acetylvanillin]	-0.295
COc1ccc(-c2cc(=O)c3c(O)cc(O)cc3o2)cc1O [Diosmetin]	0.314
CC(C)=CCC[C@](C)(O[C@@H]1O[C@H](CO)[C@@H](O)[C@H](O)[C@H]1O)[C@H]1CC[C@]2(C)[C@@H]1[C@H](O)C[C@@H]1[C@@]3(C)CC[C@H](O)C(C)(C)[C@@H]3[C@@H](O[C@@H]3O[C@H](CO)[C@@H](O)[C@H](O)[C@H]3O[C@@H]3O[C@@H](C)[C@H](O)[C@@H](O)[C@H]3O)C[C@]12C [Ginsenoside Re]	-0.0285
COC(=O)Nc1nc2cc(C(=O)c3cccs3)ccc2[nH]1 [Nocodazole]	0.75 (active)
CC1(C)C(O[C@@H]2OC[C@@H](O)[C@H](O)[C@H]2O)CC[C@]23CC24CC[C@]2(C)[C@@H]([C@@]5(C)CC[C@@H](C(C)(C)O)O5)[C@H](O)C[C@@]2(C)C4C[C@@H](O[C@@H]2O[C@H](CO)[C@@H](O)[C@H](O)[C@H]2O)C13 (some centres not stated) [Astragaloside IV]	-0.0383
CC1(C)CCC[C@]2(C)[C@H]3CC(=O)O[C@]3(C)CC[C@@H]12 [Sclareolide]	0.206
C=C1CC[C@H]2O[C@]2(C)CC[C@@H]2[C@@H]1CC2(C)C [Caryophyllene oxide]	-0.0678
C[C@H]1CC[C@@]2(OC1)O[C@H]1C[C@H]3[C@@H]4CC[C@@H]5C[C@@H](O)CC[C@]5(C)[C@H]4CC[C@]3(C)[C@H]1[C@@H]2C [Sarsasapogenin]	-0.0422
CCCCCCCCCCCCCCCCCCCCCCO [Behenic alcohol]	-0.0686
COc1ccc(-c2oc3c(CC=C(C)C)c(O[C@@H]4O[C@H](CO)[C@@H](O)[C@H](O)[C@H]4O)cc(O)c3c(=O)c2O[C@@H]2O[C@@H](C)[C@H](O)[C@@H](O)[C@H]2O)cc1 [Icariin]	0.041
CC(C)=CCC[C@](C)(O[C@@H]1O[C@H](CO)[C@@H](O)[C@H](O)[C@H]1O)[C@H]1CC[C@]2(C)[C@@H]1[C@H](O)C[C@@H]1[C@@]3(C)CC[C@H](O)C(C)(C)[C@@H]3[C@@H](O[C@@H]3O[C@H](CO)[C@@H](O)[C@H](O)[C@H]3O[C@@H]3OC[C@@H](O)[C@H](O)[C@H]3O)C[C@]12C [Notoginsenoside R1]	-0.0107
COc1c(C)c2c(c(O)c1C/C=C(\C)CCC(=O)O)C(=O)OC2 [Mycophenolic acid]	0.841 (active)
O=c1cc(-c2ccc(O)c(O)c2)oc2cc(O[C@@H]3O[C@H](CO)[C@@H](O)[C@H](O)[C@H]3O)cc(O)c12 [Cynaroside]	0.705 (active)
OC[C@H]1O[C@H](O[C@H]2O[C@H](CO)[C@@H](O)[C@H](O)[C@H]2O)[C@H](O)[C@@H](O)[C@@H]1O [D-(+)-Trehalose dihydrate]	0.249
O=c1[nH]cnc2c1ncn2[C@@H]1O[C@H](CO)[C@@H](O)[C@H]1O [Inosine]	0.0115

SMILES	inhibition of cell viability
C=CCc1ccc(O)c(OC)c1 [Eugenol]	-0.184
O=C[C@H](O)[C@@H](O)[C@H](O)CO (racemic) [DL-Xylose]	-0.162
C/C=C(/C)C(=O)O[C@H]1[C@H](OC(C)=O)[C@@]2(CO)C(CC1(C)C)C1=CCC3[C@@]4(C)CCC(O[C@@H]5O[C@H](C(=O)O)[C@@H](O[C@@H]6O[C@H](CO)[C@@H](O)[C@H](O)[C@H]6O)[C@H](O)[C@H]5O[C@@H]5O[C@H](CO)[C@@H](O)[C@H](O)[C@H]5O)[C@](C)(CO)C4CC[C@@]3(C)[C@]1(C)C[C@H]2O.C/C=C(\C)C(=O)O[C@H]1[C@H](OC(C)=O)[C@@]2(CO)C(CC1(C)C)C1=CCC3[C@@]4(C)CCC(O[C@@H]5O[C@H](C(=O)O)[C@@H](O[C@@H]6O[C@H](CO)[C@@H](O)[C@H](O)[C@H]6O)[C@H](O)[C@H]5O[C@@H]5O[C@H](CO)[C@@H](O)[C@H](O)[C@H]5O)[C@](C)(CO)C4CC[C@@]3(C)[C@]1(C)C[C@H]2O (some centres not stated) [Escin]	0.982 (active)
O=C(/C=C/c1ccc(O)c2oc(-c3ccc(O)c(O)c3)cc12)O[C@H](Cc1ccc(O)c(O)c1)C(=O)O [Salvianolic Acid C]	0.0822
Cn1c(=O)c2[nH]cnc2n(C)c1=O [Aminophylline]	0.644 (active)
CC[C@H]1OC(=O)C[C@@H](O)[C@H](C)[C@@H](O[C@@H]2O[C@H](C)[C@@H](O[C@H]3C[C@@](C)(O)[C@@H](O)[C@H](C)O3)[C@H](N(C)C)[C@H]2O)[C@@H](CC=O)C[C@@H](C)C(=O)/C=C/C(C)=C/[C@@H]1CO[C@@H]1O[C@H](C)[C@@H](O)[C@@H](OC)[C@H]1OC [Tylosin]	0.0387
COc1cc2c(cc1O)[C@@H](Cc1ccc(O)c(Oc3ccc(C[C@@H]4c5cc(OC)c(OC)cc5CCN4C)cc3)c1)N(C)CC2 [Daurisoline]	0.977 (active)
C=C(C)[C@@H]1CC=C(CO)CC1 [Perillyl alcohol]	0.195
C[C@@H]1O[C@@H](Oc2c(-c3ccc(O)c(O)c3)oc3cc(O)cc(O)c3c2=O)[C@H](O)[C@H](O)[C@H]1O [Quercitrin]	0.325
Nc1ncnc2c1ncn2C1CC(O)C(CO)O1 (configuration not stated) [2'-Deoxyadenosine monohydrate]	-0.0483
CC(C)=CCC[C@](C)(O[C@@H]1O[C@H](CO)[C@@H](O)[C@H](O)[C@H]1O)[C@H]1CC[C@]2(C)[C@@H]1[C@H](O)C[C@@H]1[C@@]3(C)CC[C@H](O[C@@H]4O[C@H](CO)[C@@H](O)[C@H](O)[C@H]4O[C@@H]4O[C@H](CO)[C@@H](O)[C@H](O)[C@H]4O)C(C)(C)[C@@H]3CC[C@]12C [Ginsenoside Rd]	0.03
C/C(=C\C(=O)OCCCCCCCCC(=O)O)C[C@@H]1OC[C@H](C[C@@H]2O[C@H]2[C@@H](C)[C@H](C)O)[C@@H](O)[C@H]1O [Mupirocin]	0.0375
Nc1ncnc2c1ncn2[C@@H]1O[C@H](CO)C[C@H]1O [Cordycepin]	-0.154
COc1cc2c(cc1OC)[C@@H]1Cc3ccc(OC)c(OC)c3CN1CC2 [Rotundine, TETRAHYDROPALMATINE HYDROCHLORIDE]	-0.254
CC(=O)[C@@]1(O)CC[C@H]2[C@@H]3CCC4=CC(=O)CC[C@]4(C)[C@H]3CC[C@@]21C [Hydroxyprogesterone]	0.102
C[C@H]1COC2=C1C(=O)C(=O)c1c2ccc2c1CCCC2(C)C [Cryptotanshinone]	1 (active)
CNC1CCCN(c2c(F)cc3c(=O)c(C(=O)O)cn(C4CC4)c3c2OC)C1 (configuration not stated) [Balofloxacin]	0.118
C=C1C(=O)O[C@@H]2C[C@@]3(C)CCCC(=C)[C@@H]3C[C@H]12 [Isoalantolactone]	0.867 (active)
